Compound activity deposited in PubChem BioAssay by National Center for Advancing Translational Sciences (NCATS).
SW480 rereplic = inducers of DNA re-replication in SW480 colon cancer cells; 340,000 compounds, 1.8% hits; SW480 DNA re-replication, Hoechst DNA content imaging, 48 h; Potency, µM (series often up to 46.1 µM), for inactives: top-dose re-replication activation, actives largely listed as activators; AID 624297; further: potency means the concentration at half of the fitted maximal effect; % of control where 0% means no effect; nearly all actives have a fitted effect of over 55% in size
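Quantitative HTS format with DMSO vehicle controls; 48 hr drug incubation at 37 C, then 40 min Hoechst staining and scanning imager measurement at 405 nm excitation.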
MCF10A rerep = inducers of DNA re-replication in MCF 10A breast cells; MCF 10A DNA re-replication, Hoechst nuclear intensity, 48 h; Potency, µM (highest dose often 46.1 µM), inactives show at the highest dose activity, positive = re-replication, most hits filed as activators; 350,000 compounds, 2.9% hits; further: potency means the concentration at half of the fitted maximal effect; % of control where 0% means no effect; nearly all actives have a fitted effect of over 50% in size
KB-3-1 tox = KB-3-1 parental cell cytotoxicity; KB-3-1 viability, CellTiter-Glo ATP luminescence, 72 h; Potency, µM (titrated, usually from 46.1 µM), most hits filed as cytotoxic; 400,000 compounds, 1.4% hits; further: potency means the concentration at half of the fitted maximal effect; on the % scale 0 is the no-effect control and ±100 the full control effect; nearly all actives have a fitted effect of over 60% in size
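Cytotoxicity measured as CellTiter-Glo luminescence after 72 h at 37 C. Compound titrations were pinned onto drug-naive KB-3-1 parental adenocarcinoma cells grown in DMEM with 10% FBS, and normalized data fitted to concentration-response curves.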
DRD3 antagonist = D3 dopamine receptor (human) antagonism; max response, negative = inhibition, %; 360,000 compounds, 2.5% hits; AID 652054; D3R cells, DiscoveRx beta-arrestin luminescence, antagonist mode; stronger effect = lower value; P35462; in the data active means max response below about -50%; inconclusive means no clear call, values can overlap the other calls; further: on the % scale 0 is the no-effect control and ±100 the full control effect
Target sequence (P35462 whole entry, looked up): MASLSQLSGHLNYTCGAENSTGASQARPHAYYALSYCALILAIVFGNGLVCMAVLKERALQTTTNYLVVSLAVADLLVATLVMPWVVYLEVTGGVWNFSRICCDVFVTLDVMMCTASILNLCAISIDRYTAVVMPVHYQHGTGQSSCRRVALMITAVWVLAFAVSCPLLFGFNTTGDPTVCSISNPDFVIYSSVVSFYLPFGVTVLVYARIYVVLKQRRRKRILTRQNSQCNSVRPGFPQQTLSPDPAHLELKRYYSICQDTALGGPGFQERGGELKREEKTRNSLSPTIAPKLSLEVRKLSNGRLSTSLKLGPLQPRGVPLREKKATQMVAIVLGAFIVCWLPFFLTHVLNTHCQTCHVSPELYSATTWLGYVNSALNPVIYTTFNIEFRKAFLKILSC
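Cells expressing the human receptor were seeded at 1500 cells/well, incubated overnight at 37 degrees C in 5% CO2, then exposed to library compounds with dopamine controls for 90 minutes at 37 degrees C before luminescent detection.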
KB-V1 MDR tox = kills drug-selected multidrug resistant KB-V1 cells. KB-V1 MDR cells viability, CellTiter-Glo, 72 h. Potency, µM (highest dose often 46.1 µM), usual class: cytotoxic. 400,000 compounds, 3.4% hits. AID 1347076; further: potency means the concentration at half of the fitted maximal effect; on the % scale 0 is the no-effect control and ±100 the full control effect; nearly all actives have a fitted effect of over 60% in size
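qHTS viability screen in drug-selected KB-V1 MDR cells: 72 h compound treatment at 37 degrees C, ATP luminescence end point.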
DRD3 agonist = activates the human D3 dopamine receptor. P35462. D3R DiscoveRx beta-arrestin cells, luminescence, 90 min. max activation, %. 410,000 compounds, 0.58% hits. AID 652048; in the data active means max activation above about 30%; further: 0% is about no effect
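Agonist mode: compounds and dopamine controls were applied to plated cells for 90 min at 37 degrees C after an overnight attachment at 1500 cells/well. Luminescent read-out followed 30 - 60 minutes at room temperature with DiscoveRx detection reagent.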
Numbers without * were called inactive; i = inactive; u = inconclusive; x = no result given; [ ] = dose if it differs, or a comment. Compounds with a hit are over-represented: about 8.9% of the library has one in this group of screens. Unless noted, the call rests on the fitted dose curve; in most records, active means well fitted curve in the direction sought with a large enough effect; inconclusive means small, poorly fitted or top-dose-only effect, or another doubt; inactive means no such curve, though single readings can be large; an effect the other way counts as inactive or inconclusive.

SMILES | SW480 rereplic | MCF10A rerep | KB-3-1 tox | DRD3 antagonist | KB-V1 MDR tox | DRD3 agonist
Cc1cnc(CNC(=O)c2ccc3sc([C@@H]4O[C@H](CO)[C@H](O)[C@H](O)[C@H]4O)nc3c2)cn1 | x | x | i | -50* | i | -5
CC(=O)N1CCc2cc(CNC(=O)Nc3cc(Cl)ccc3C)ccc21 | x | x | x | x | x | -2
CCC12CN3CC(CC)(CN(C1)C3c1ccc(OCc3ccccc3)cc1)C2=O (stereo not drawn) | x | x | i | x | i | 3
OCC1(Cc2ccc(Cl)cc2)CCN(Cc2ccccc2F)CC1 | -9% | 12% | u | u | i | -20
Cc1cc(C)nc(N/N=C/C2=C(N3CCOCC3)C(=C\c3ccc(Cl)cc3)/CC2)n1 | u | u | u | u | i | -14
COc1ccc2c(c1)/C(=C\c1cccc(/C=C3/C(=O)Nc4ccc(OC)cc43)n1)C(=O)N2 | 2.9µM* | u | 1.8µM* | -53* | i | -18
CCOC(=O)c1sc2ncn(CC(=O)Nc3ccc(OCC)cc3)c(=O)c2c1C | x | x | i | x | i | 1
Cc1cc(S(=O)(=O)Nc2ccc(O)c(Sc3nc4ccccc4s3)c2)ccc1Cl | x | x | u | x | 18µM* | 2
CC(=O)N/N=C/c1ccc([N+](=O)[O-])o1 | 10% | u | x | x | x | -21
O=C1C2CCCN2C(=O)N1CCCCN1CCN(c2cccc(Cl)c2)CC1 (stereo not drawn) | -703% | u | i | -58* | 8.2µM* | -1
CCc1ccc2oc(C(=O)Nc3nc(-c4ccccc4)ns3)c(C)c2c1 | x | x | x | x | x | -3
C=CCN1C(c2ccc(Br)cc2)=CS/C1=C(/C#N)c1nnc(N2CCOCC2)n1-c1ccccc1 | u | 6% | i | 7 | u | 3
Cc1ccc(N2CC(C(=O)Nc3ccc(S(=O)(=O)N4CCOCC4)cc3)CC2=O)cc1Cl (stereo not drawn) | -3% | -2% | i | -20 | i | -8
COc1cc(OC)c(S(=O)(=O)NCc2ccco2)cc1S(=O)(=O)NCc1ccco1 | 1% | 6% | i | -12 | i | 0
CC1(C(=O)Nc2ccc3c(c2)OCO3)CCN1C(=O)Cc1ccc(-c2ccccc2)cc1 (stereo not drawn) | x | x | 12µM* | 0 | 3.3µM* | 1
Cn1nc(-c2ccncc2)nc2c(=O)n(C)c(=O)nc1-2 | x | x | 1.8µM* | x | u | x
COc1ccc(N2CCN(C(=O)COC(=O)c3ccco3)CC2)cc1 | -2% | -2% | i | -22 | i | 14
Cc1cccc(Cn2c(=O)n(CCC(=O)NCc3ccc4c(c3)OCO4)c(=O)c3sccc32)c1 | x | x | x | x | x | -2
CS(=O)(=O)c1ccc2nc(NC(=O)c3ccccc3Br)sc2c1 | -6% | -11% | i | -56* | i | -3
COc1ccc(-c2sc3ccccc3c2-c2ccc(O)cc2)cc1 | 6% | u | u | 3 | i | -2
CCOC(=O)CSc1cc(-c2ccccc2)nc2ncnn12 | -31% | 2.3µM* | i | -14 | i | 18
CN(C)S(=O)(=O)Oc1cccc(C(=O)Nc2ccccc2Cl)c1 | -12% | -2% | i | -15 | i | 2
CCc1ccccc1N1C(=O)CN(Cc2cc(OC)c(OC)c(OC)c2)C1=S | 20% | 10% | i | 3 | i | 7
O=C(NCc1cccs1)C1CCN(c2ccc(S(=O)(=O)N3CCOCC3)cc2Cl)CC1 | 1.3µM* | 6.5µM* | 2.3µM* | -26 | 3.7µM* | 4
COC(=O)c1ccccc1NC(=O)CSc1nc2ccccc2nc1Cc1ccc(F)cc1 | x | x | i | x | u | -13
SMILES | SW480 rereplic | MCF10A rerep | KB-3-1 tox | DRD3 antagonist | KB-V1 MDR tox | DRD3 agonist
O=C(COC(=O)CCc1c[nH]c2ccccc12)Nc1ccccc1 | 2% | 3% | i | u | i | 0
Cn1c(NCCCO)nc2c1c(=O)n(Cc1cccc(F)c1)c(=O)n2C | x | x | i | x | i | 9
Cc1ccccc1NC1=C/C(=N\S(=O)(=O)c2cccs2)c2ccccc2C1=O | 4.1µM* | u | u | -112* | 7.3µM* | -19
CCOC(=O)c1nnn(-c2ccccc2)c1C | 6% | 3% | i | -9 | i | -5
Cc1ccccc1Cc1c(C)nc2nc(SCC(=O)N(C)c3ccccc3)nn2c1C | x | x | i | x | i | 3
Cc1ccc(CNC(=O)CCN2C(=O)C(C)Oc3ccc(C)cc32)cc1 (stereo not drawn) | x | x | i | x | i | -22
CCS(=O)(=O)N1CCC2(CC1)OC(=O)C(C)=C2C(=O)NCc1ccc(OC)c(OC)c1 | x | x | i | x | u | -1
CCNC(=O)C(=O)N/N=C/c1cc([N+](=O)[O-])ccc1O | 33% | u | i | u | i | 4
COc1ccc(OC)c(CN2CCCC(C(=O)N3CCCCC3)C2)c1 (stereo not drawn) | -13% | -1% | i | -77* | i | -30
O=C(NNc1ccccc1)c1ccc(Cl)c(Cl)c1 | 1% | u | i | -5 | 18µM* | -2
C[N+]1(CC(=O)c2ccccc2)CCc2ccccc2C1 (stereo not drawn) | x | x | i | x | i | x
COc1ccc(N2CCN(CCNC(=O)Nc3ccc(Cl)cc3)CC2)cc1 | -5% | 2% | i | u | u | -29
O=C(CCN1CCC2CCC(C2)C1)c1ccccc1 (stereo not drawn) | u | u | i | -26 | i | -6
Clc1ccc(CN2CCN(c3ncccn3)CC2)c(Cl)c1 | u | 23µM* | i | 10 | i | 8
CC1CC(C)CN(C(=O)c2ccc3c(=O)n(Cc4ccc5c(c4)OCO5)c(=S)[nH]c3c2)C1 (stereo not drawn) | 22% | 10% | i | 14 | 15µM* | -1
CCC(=O)Nc1cccc(NC(=O)CN2CCN(c3ccccc3OC)CC2)c1 | -3% | -9% | i | -24 | i | -7
CSc1nn(Cc2ccc(Br)cc2)c(N(C(C)=O)C(C)=O)c1S(=O)(=O)c1ccccc1 | x | x | i | x | u | 2
c1ccc(C(Cc2nc(-c3ccncc3)no2)c2ccccc2)cc1 | -1% | 4% | 12µM* | 0 | i | 4
C=CCn1c(SCC(=O)N2CCOCC2)nc2sc(CC)cc2c1=O | -6% | -5% | i | -7 | 4.6µM* | 3
Cc1ccc(N=Nc2c(C)[nH]n(C(N)=S)c2=O)cc1 | -5% | u | i | u | i | 4
